# Test results from PubChem BioAssay (NCATS).
# Where “and” joins values, the source holds several entries; their conditions need not be identical. Identical values can stand only once. Records with an inconclusive call do not appear. Entries that show only a call come without a potency. Calls of active or inactive are those of the source. Unless noted, the call rests on the fitted dose curve; in most records, active means well fitted curve in the direction sought with a large enough effect; inconclusive means small, poorly fitted or top-dose-only effect, or another doubt; inactive means no such curve, though single readings can be large; an effect the other way counts as inactive or inconclusive.
# Key:
# [1] = qHTS Assay for Identifying Gametocytocidal Compounds (AID 743244); further: potency means the concentration at half of the fitted maximal effect;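 on max response: actives lower the fluorescent signal which means gametocytes are killed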; conditions: P. falciparum 3D7 stage III-V gametocytes, alamarBlue, 72 h; max response: stronger effect = lower value
# In short: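 A resazurin-based viability read-out was applied to mature P. falciparum gametocytes: 72 h compound treatment, then 24 h dye incubation, with falling fluorescence signalling gametocytocidal effect.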
# [2] = qHTS assay to identify small molecule inhibitors of chordoma cells - UCH-1 (AID 1259355); further: nearly all actives have a fitted effect of over 55% in size; further: potency means the concentration at half of the fitted maximal effect
# In short: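 Luminescent ATP read-out (CellTiter-Glo, 30min at room temperature) measured viability of UCH-1 cells exposed for 48hr to test drugs at 15 concentrations, co-dosed with a five-agent combination of auranofin, camptothecin, doxorubicin, rubitecan and topotecan.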
# [3] = qHTS assay to identify small molecule inhibitors of chordoma cells - UCH-2 (AID 1259356); further: potency means the concentration at half of the fitted maximal effect
# [4] = qHTS assay for cell viability of the p53RE-bla HCT-116 cell line (AID 743292); further: nearly all actives have a fitted effect of over 55% in size
# In short: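 Intracellular ATP of p53RE-bla HCT-116 cells measured by luciferase luminescence following 16 h compound incubation at 37 C; DMSO-only wells served as vehicle controls.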
# [5] = P-glycoprotein substrates identified in KB-8-5-11 adenocarcinoma cell line, qHTS therapeutic library screen (AID 1346987); further: nearly all actives have a fitted effect of over 65% in size; further: potency means the concentration at half of the fitted maximal effect
# In short: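 KB-8-5-11: colchicine-selected sub-line of KB-3-1 over-expressing P-gp; assay medium lacked colchicine. 72 h drug exposure at 37 degree C, CellTiter-Glo.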
# [6] = qHTS profiling for inhibitors of Plasmodium falciparum (3D7) proliferation (AID 743322);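 further: infected erythrocytes exposed to compound for 72 h before lysis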; conditions: P. falciparum 3D7 proliferation; at 28.7 µM (top of the series)
# In short: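 Erythrocytes infected with P. falciparum (0.3% parasitemia, 2.5% hematocrit) incubated with compounds 72 h at 37 C, 5% CO2. Lysis with saponin/Triton buffer containing SYBR Green I, overnight at room temperature in the dark; DNA fluorescence (485/535 nm) normalised to 0.29 uM artemisinin and DMSO.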
# [7] = qHTS profiling for inhibitors of Plasmodium falciparum (DD2) proliferation (AID 743323; call rule not given here); conditions: lower = more inhibition; at 28.7 µM (top of the series)
# In short: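 1536-well qHTS; infected RBCs 0.3% parasitemia/2.5% Hct final; cpd 72 h 37 C 5% CO2; lysis buffer + SYBR Green I, o/n RT dark; FI 485/535; norm. to 0.29 uM artemisinin and DMSO, plate-stack corrected.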
# [8] = qHTS profiling for inhibitors of Plasmodium falciparum (HB3) proliferation (AID 743324); conditions: Plasmodium falciparum HB3 blood-stage proliferation; at 28.7 µM (top of the series)
# In short: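 P. falciparum HB3 grown in erythrocytes (0.3% parasitemia, 2.5% hematocrit final) with compound for 72 h at 37 C, 5% CO2. Parasite DNA detected by SYBR Green after saponin/triton lysis overnight; normalized to 0.29 uM artemisinin and DMSO.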
compound,measurement,setting,value
CC[C@H](C)[C@H]1O[C@]2(C=C[C@@H]1C)C[C@@H]1C[C@@H](C/C=C(\C)[C@@H](O[C@H]3C[C@H](OC)[C@@H](O[C@H]4C[C@H](OC)[C@@H](O)[C@H](C)O4)[C@H](C)O3)[C@@H](C)/C=C/C=C3\CO[C@@H]4[C@H](O)C(C)=C[C@@H](C(=O)O1)[C@]34O)O2,max response,[1],-7.27% (inactive)
same,Potency,[2],inactive
same,Potency,[3],inactive
CN1C2CCC1CC(OC(c1ccccc1)c1ccc(Cl)cc1)C2 (stereo not drawn),Potency,[1],17.8 µM (active)
same,Potency,[2],inactive
same,Potency,[3],inactive
CCOP(=O)(OCC)O/C(=C/Cl)c1ccc(Cl)cc1Cl,max response,[1],-0.665% (inactive)
same,Potency,[4],inactive
same,Potency,[2],inactive
same,Potency,[3],inactive
same,Potency,[5],10.3 µM (active)
ClCC1CO1 (stereo not drawn),max response,[1],11.4% (inactive)
same,Potency,[4],inactive
same,Potency,[2],inactive
same,Potency,[3],inactive
same,Potency,[5],inactive
O=C(OCCN1CCCCC1)C(O)(c1ccccc1)c1ccccc1,max response,[1],6.84% (inactive)
same,Potency,[2],inactive
same,Potency,[3],inactive
same,Potency,[5],inactive
CC[N+](C)(CC)CCOC(=O)C(O)(c1ccccc1)c1ccccc1,max response,[1],11.5% (inactive)
same,Potency,[2],inactive
same,Potency,[3],inactive
same,Potency,[5],inactive
CC1CCC(C(C)C)C(OC(=O)c2ccccc2N)C1 (stereo not drawn),max response,[1],9.28% (inactive)
same,Potency,[2],inactive
same,Potency,[3],inactive
same,Potency,[5],inactive
C/C(=C\c1csc(C)n1)[C@@H]1C[C@@H]2O[C@]2(C)CCC[C@H](C)[C@H](O)[C@@H](C)C(=O)C(C)(C)[C@@H](O)CC(=O)O1,max response,[1],12.6% (inactive)
same,remaining parasite growth % (stronger effect = lower value),[6],11%
same,"activity, percent of control",[7],13%
same,"remaining proliferation (% of control), lower = more inhibition",[8],14.1%
same,Potency,[2],inactive
same,Potency,[3],inactive
same,Potency,[5],0.0366 µM (active)
O=C/C=C/c1ccccc1,max response,[1],4.39% (inactive)
same,Potency,[4],inactive
same,Potency,[2],inactive
same,Potency,[3],inactive
same,Potency,[5],inactive
Oc1cccc[c]1[Hg][Cl],Potency,[1],1.78 µM (active)
same,Potency,[2],15.8 µM [with auranofin plus four topoisomerase inhibitors] (active)
same,Potency,[3],13 µM (active)
same,Potency,[5],5.17 µM (active)
CC(C)Nc1ccc(Nc2ccccc2)cc1,Potency,[4],inactive
same,Potency,[2],inactive
same,Potency,[3],inactive
same,Potency,[5],20.6 µM (active)
S=C=S,max response,[1],-5.35% (inactive)
same,Potency,[4],inactive
same,Potency,[2],inactive
same,Potency,[3],inactive
same,Potency,[5],inactive
O=[N+]([O-])c1ccccc1,max response,[1],18.1% (inactive)
same,Potency,[4],inactive
same,Potency,[2],inactive
same,Potency,[3],inactive
same,Potency,[5],inactive
Cc1ccccc1-n1c(CF)nc2ccc(N)cc2c1=O,max response,[1],-0.397% (inactive)
same,Potency,[2],inactive
same,Potency,[3],inactive
same,Potency,[5],inactive
C[N+]1(C)CCCCC1COC(=O)C(O)(c1ccccc1)c1ccccc1 (stereo not drawn),max response,[1],-10.4% (inactive)
same,Potency,[2],inactive
same,Potency,[3],inactive
CCOC(=O)c1ccccc1C(=O)OCC,max response,[1],6.33% (inactive)
same,Potency,[4],inactive
same,Potency,[2],inactive
same,Potency,[3],inactive
same,Potency,[5],inactive
C[C@]12CCC(=O)C[C@@H]1CC[C@@H]1[C@@H]2CC[C@]2(C)[C@@H](O)CC[C@@H]12,max response,[1],17.9% (inactive)
same,Potency,[4],inactive
same,Potency,[2],inactive
same,Potency,[3],inactive
same,Potency,[5],8.2 µM (active)
C[N+]1([O-])[C@@H]2CC(OC(=O)[C@H](CO)c3ccccc3)C[C@H]1[C@@H]1O[C@@H]12 (stereo partly drawn),max response,[1],4.15% (inactive) and -13.5% (inactive)
same,Potency,[2],inactive
same,Potency,[3],inactive
same,Potency,[5],inactive
COc1ccc2c3c1O[C@H]1C(=O)CC[C@H]4[C@@H](C2)N(C)CC[C@]314,max response,[1],13% (inactive)
same,Potency,[2],inactive
same,Potency,[3],inactive
same,Potency,[5],inactive
CCC1C(C)=NN=C(c2ccc(OC)c(OC)c2)c2cc(OC)c(OC)cc21 (stereo not drawn),max response,[1],2.95% (inactive)
same,Potency,[2],inactive
same,Potency,[3],inactive
N#CN,max response,[1],10.9% (inactive)
same,Potency,[4],inactive
same,Potency,[2],inactive
same,Potency,[3],inactive
same,Potency,[5],inactive
CCN(CC)C(=O)/C(Cl)=C(\C)OP(=O)(OC)OC,max response,[1],-6.42% (inactive)
same,Potency,[2],inactive
same,Potency,[3],inactive
same,Potency,[5],inactive
C#CC(C)(O)CC (stereo not drawn),max response,[1],4.2% (inactive)
same,Potency,[2],inactive
same,Potency,[3],inactive
same,Potency,[5],inactive
CC(=O)O[C@H]1CC[C@H]2[C@@H]3CCC4=CC(=O)CCC4=C3C=C[C@]12C,max response,[1],5.16% (inactive)
same,Potency,[2],inactive
same,Potency,[3],inactive
same,Potency,[5],7.31 µM (active)
O=Cc1ccco1,max response,[1],5.14% (inactive)
same,Potency,[4],inactive
same,Potency,[2],inactive
same,Potency,[3],inactive
same,Potency,[5],inactive
